PubChem BioAssay (NCATS)
Where “and” joins values, the source holds several entries; their conditions need not be identical. Equal values may be shown once. Inconclusive results are not listed. Calls of active or inactive are those of the source. Unless noted, calls come from the whole dose curve; as a rule, active = well fitted curve in the direction sought with a large enough effect; inconclusive = small, poorly fitted or top-dose-only effect, or another doubt; inactive = no such curve, though single readings can be large; an effect the other way counts as inactive or inconclusive.

What was measured:
[1] = molecular target: Flap endonuclease 1 (Homo sapiens) (UniProt P39748); assay: qHTS Validation Assay for the Inhibitors of Human Flap endonuclease 1 (FEN1) (AID 488816); note: potency is the fitted concentration of half-maximal effect
Summary of the method: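 qHTS format: compounds and 10 nM FEN1 incubated 15 min at room temperature before adding 50 nM substrate. Cleavage followed by reads at 0 and 15 min; normalized data fitted to a four-parameter Hill curve.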

[2] = molecular target: M-phase phosphoprotein 8 (Homo sapiens) (UniProt Q99549); assay: qHTS Validation Assay for Inhibitors for MPP8 Chromodomain Interactions with Methylated Histone Tails (AID 488949); note: nearly all actives have a fitted effect of over 55% in size; note: potency is the fitted concentration of half-maximal effect
Summary of the method: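 AlphaScreen read-out: streptavidin donor and nickel chelate acceptor beads (final 10 ug/mL), 30 min in the dark at RT. Complex of 50 nM MPP8 and 50 nM b-H3(1-18)K9me3 peptide had been exposed to compounds for 30 min beforehand.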

[3] = molecular target: Chromobox protein homolog 1 (Homo sapiens) (UniProt P83916); assay: qHTS Validation Assay for Inhibitors of HP1-beta Chromodomain Interactions with Methylated Histone Tails (AID 488953); note: nearly all actives have a fitted effect of over 50% in size; note: potency is the fitted concentration of half-maximal effect
Summary of the method: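 Disruption of preformed HP1-beta:H3K9me3 peptide complexes (both 50 nM, PBS pH 7.4 with 0.01% Tween-20) is measured by AlphaScreen after 30 min compound exposure at room temperature, using streptavidin donor and nickel chelate acceptor beads at 10 ug/mL final.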

[4] = molecular target: Methanococcus maripaludis chaperonin (MmCpn) (UniProt Q6LX38); assay: High-Throughput Screening for Modulators of Cytosolic Chaperonin Activity: MmCpn Primary Screen (AID 488978);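 note: 50 nM MmCpn enzyme hydrolysing 30 µM ATP at 37 °C; 0% is about no effect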
Summary of the method: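 ADP formation read by HTRF Transcreener, 665/590 nm emission after 320 nm excitation. Enzyme: archaeal chaperonin at 50 nM final; substrate ATP 30 uM final; 10 min, 37C, after 5 min compound preincubation at RT.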

[5] = molecular target: Transient receptor potential cation channel subfamily V member 1 (Homo sapiens) (UniProt Q8NER1); assay: HTS Assay for Compounds that Act as Enhancers of the Vanilloid Receptor 1 (AID 488979); note: 0% is about no effect
Summary of the method: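 Calcium influx kinetics via Fluo-8 (480/520 nm) in TRPV1-expressing cells, 2000/well cultured overnight at 35.5C. Compound-alone read 3 min (agonist phase), followed by EC20 capsaicin challenge for 2 min (enhancer phase).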

[6] = molecular target: Thyrotropin receptor (Homo sapiens) (UniProt P16473); assay: qHTS Assay for Antagonists of the Thyroid Stimulating Hormone Receptor (AID 488980); note: series mostly up to about 58 µM; 0% is about no effect
Summary of the method: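 TSHR-HEK293 cells; 70 uM RO 20-1724 PDE inhibitor; compound + EC80 TSH (4 nM final); anti-cAMP cryptate antibody/cAMP-d2 in lysis buffer, 30 min RT; HTRF 665/620 nm read.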

[7] = molecular target: D(1A) dopamine receptor (Homo sapiens) (UniProt P21728); assay: HTS Assay for Allosteric Agonists of the Human D1 Dopamine Receptor: Primary Screen for Agonists (AID 488981); note: potency is the fitted concentration of half-maximal effect; for activation: 0% is about no effect
Summary of the method: (§1)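 Calcium flux in an inducible, force-coupled HEK293 Trex D1 line (overnight at 30 C): agonist mode is the 180 s kinetic read after compound; potentiator mode is the following 180 s read after dopamine at EC20.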

[8] = molecular target: D(1A) dopamine receptor (Homo sapiens) (UniProt P21728); assay: HTS Assay for Allosteric Agonists of the Human D1 Dopamine Receptor: Primary Screen for Antagonists (AID 488983);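 note: calcium flux response to an EC80 dopamine challenge measured with no-wash dye; % is set by controls: 0 for no effect and ±100 for the full control effect; nearly all actives have a fitted effect of over 65% in size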
Summary of the method: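 Kinetic fluorescence at 1 cycle/sec tracked intracellular calcium in force-coupled, tetracycline-inducible HEK293 T-REx D1 cells. Loss of response to an EC80 dopamine dose, given 180 s after compound, marked antagonists.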

[9] = molecular target: ATPase family AAA domain-containing protein 5 (Homo sapiens) (UniProt Q96QE3); assay: Validation screen for small molecules that inhibit ELG1-dependent DNA repair in human embryonic kidney (HEK293T) cells expressing luciferase-tagged ELG1 (AID 493107); note: nearly all actives have a fitted effect of over 70% in size; note: potency is the fitted concentration of half-maximal effect
Summary of the method: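 Cells are dispensed in 1536-well format, then 5-fluorouridine and compound are pinned in. After a 16 hr incubation at 37 °C and 5% CO2, ONE-Glo is added and luciferase measured on a CCD imager.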

[10] = molecular target: Thyrotropin-releasing hormone receptor (Homo sapiens) (UniProt P34981); assay: qHTS for Small Molecule Agonists and Allosteric Enhancers of Human TRH Receptor: Validation Screen for Agonists (AID 493127;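 active = calcium activation more than 3 SD above the typical response in the agonist read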;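 note: intracellular calcium rise by fluo-8 fluorescence before TRH EC20 addition; 0% is about no effect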); conditions: TRH receptor agonist cell assay; at 2 µM; stronger effect = higher value
Summary of the method: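 Compounds are added by online pintool to dye-loaded TRHR cells while fluorescence is recorded every second. A rise in calcium signal during the agonist read marks activation; a later 10 nM TRH addition (EC20) serves the separate enhancer mode.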

[11] = molecular target: Galactokinase (Homo sapiens) (UniProt P51570); assay: qHTS Validation Assay for Inhibitors of Human Galactokinase (GALK) (AID 493189); note: 0% is about no effect
Summary of the method: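 Luminescence from leftover ATP (Kinase-Glo Plus, 10 min) served as read-out after a 1 h room-temperature reaction of 5 nM GALK, 100 uM galactose and 35 uM ATP at pH8.0.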

[12] = Validation screen for small molecules that induce DNA re-replication in SW480 colon adenocarcinoma cells (AID 504364); note: 0% is about no effect
Summary of the method: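 Image-based qHTS: compounds were incubated with SW480 cells for 48 hr, nuclei stained with Hoechst, and per-nucleus fluorescence intensity scanned to flag cells with excess DNA content.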

[13] = molecular target: Peptidyl-prolyl cis-trans isomerase NIMA-interacting 1 (Homo sapiens) (UniProt Q13526); assay: qHTS Validation Assay to Find Inhibitors of Pin1 (AID 504536; active = well fitted inhibition curve with a large enough effect in the polarisation, with a control signal flat, not every such curve was filed as active; the % refers to the polarisation; note: potency is the fitted concentration of half-maximal effect)
Summary of the method: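 Fluorescence polarization competition: compounds (titration) displace HiFluor-488-labeled Pin1-1b peptide from Pin1 (0.3 uM final) in pH 7.5 HEPES buffer with DTT, 10 min at room temperature; %Activity normalized to no-enzyme wells, curves fitted.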

[14] = molecular target: Phosphoglycerate kinase, glycosomal (Trypanosoma brucei brucei) (UniProt P07378); assay: qHTS Validation Assay to Find Inhibitors of Phosphoglycerate Kinase (AID 504547); note: potency is the fitted concentration of half-maximal effect
Summary of the method: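 Luminescence end-point (Kinase-Glo Plus, 10 min) after a 60 min room-temperature coupled reaction. GAPDH at 100nM final supplies 1,3-BPG to PGK. Buffer: 100mM TEA pH 7.6, 5mM MgCl2, 0.01% Tween-20. Wells lacking PGK served as controls.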

[15] = molecular target: D(1A) dopamine receptor (Homo sapiens) (UniProt P21728); assay: HTS Assay for Allosteric Agonists of the Human D1 Dopamine Receptor: Primary Screen for Potentiators (AID 488982); note: 0% is about no effect
Summary of the method: as §1

[16] = qHTS for Inhibitors of Cell Surface uPA Generation: Validation Assay (AID 493164);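 note: RAW 264.7 macrophage cells exposed to compound for 18 h; 0% is about no effect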
Summary of the method: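 ATP-Lite luminescence read-out: ATP remains high when uPA activity-dependent LF translocation into the cytoplasm is blocked. RAW 264.7 cells, 18 h compound exposure at 37 C; 7-point titration, 2.45 nM to 38.3 uM final.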

[17] = Validation screen for small molecules that induce genotoxicity in human embryonic kidney (HEK293T) cells expressing luciferase-tagged ELG1 (AID 493106); note: potency is the fitted concentration of half-maximal effect
Summary of the method: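 Cells were dispensed at 2,000 per well, then 23 nL compound or DMSO was pinned in. After 16 hr at 37 °C and 5% CO2, ONE-Glo reagent was added. Luciferase activity was measured following 30 min at room temperature.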

[18] = molecular target: ATP-dependent 6-phosphofructokinase (Trypanosoma brucei brucei) (UniProt O15648); assay: qHTS Assay to Find Inhibitors of T. brucei phosphofructokinase: hit validation (AID 492961);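 note: luminescence reports ADP formed as PFK phosphorylates fructose-6-phosphate with ATP; series mostly up to about 51 µM; % is set by controls: 0 for no effect and ±100 for the full control effect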
Summary of the method: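 Measures ADP output of PFK (1.25 nM) at 0.1 mM ATP, 0.5 mM F6P, pH 8.0 TEA buffer with 5 mM MgCl2. No-enzyme wells define full inhibition; uninhibited enzyme wells define zero.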

[19] = Nrf2 qHTS screen for inhibitors: Validation (AID 493153; active = well fitted inhibition curve with a large enough effect in the main read-out, with a control signal flat, not every such curve was filed as active); conditions: Potency: luciferase luminescence; viability change: measured here: cytotoxicity max response
Summary of the method: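 A549 ARE_Fluc, 5% FBS OPTI-MEM; cpd titration, 18-24 h, 37°C/5% CO2. Read 1: CellTiter-Fluor (Ex 405/Em 525), cytotox. Read 2: luciferase lum, Nrf2 activity.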

[20] = molecular target: Tyrosyl-DNA phosphodiesterase 1 (Homo sapiens) (UniProt Q9NUW8); assay: Confirmation Assay for Inhibitors of Tyrosyl-DNA Phosphodiesterase (TDP1) (AID 489007); conditions: recombinant human TDP1 enzymatic activity, dose-response; note: potency is the fitted concentration of half-maximal effect; nearly all actives have a fitted effect of over 40% in size
Summary of the method: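 Compounds are preincubated 15 min at room temperature with 1 nM recombinant human Tdp1. The reaction starts on adding 15 nM FITC-phosphotyrosine DNA substrate, runs 5 min, and is detected by AlphaScreen beads after 10 min.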

Sequence of Chromobox protein homolog 1 (Homo sapiens) (P83916 whole entry, looked up): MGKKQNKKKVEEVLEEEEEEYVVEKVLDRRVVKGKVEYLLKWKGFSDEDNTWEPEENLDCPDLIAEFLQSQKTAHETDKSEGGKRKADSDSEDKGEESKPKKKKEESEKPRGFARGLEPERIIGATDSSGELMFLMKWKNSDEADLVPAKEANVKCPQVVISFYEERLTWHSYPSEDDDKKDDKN
Sequence of Phosphoglycerate kinase, glycosomal (Trypanosoma brucei brucei) (P07378 whole entry, looked up): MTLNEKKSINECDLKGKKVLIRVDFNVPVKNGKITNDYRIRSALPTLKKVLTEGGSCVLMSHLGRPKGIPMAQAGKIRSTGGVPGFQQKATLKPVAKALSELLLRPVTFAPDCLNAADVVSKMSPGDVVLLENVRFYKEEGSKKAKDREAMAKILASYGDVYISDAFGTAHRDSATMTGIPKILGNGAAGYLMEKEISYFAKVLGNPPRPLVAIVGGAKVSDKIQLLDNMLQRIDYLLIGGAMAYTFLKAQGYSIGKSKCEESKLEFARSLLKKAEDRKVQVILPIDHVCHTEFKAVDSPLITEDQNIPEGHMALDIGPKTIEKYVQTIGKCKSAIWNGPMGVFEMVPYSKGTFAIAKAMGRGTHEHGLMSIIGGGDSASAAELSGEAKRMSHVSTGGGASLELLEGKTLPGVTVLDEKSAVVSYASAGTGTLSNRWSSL
Sequence of D(1A) dopamine receptor (Homo sapiens) (P21728 whole entry, looked up): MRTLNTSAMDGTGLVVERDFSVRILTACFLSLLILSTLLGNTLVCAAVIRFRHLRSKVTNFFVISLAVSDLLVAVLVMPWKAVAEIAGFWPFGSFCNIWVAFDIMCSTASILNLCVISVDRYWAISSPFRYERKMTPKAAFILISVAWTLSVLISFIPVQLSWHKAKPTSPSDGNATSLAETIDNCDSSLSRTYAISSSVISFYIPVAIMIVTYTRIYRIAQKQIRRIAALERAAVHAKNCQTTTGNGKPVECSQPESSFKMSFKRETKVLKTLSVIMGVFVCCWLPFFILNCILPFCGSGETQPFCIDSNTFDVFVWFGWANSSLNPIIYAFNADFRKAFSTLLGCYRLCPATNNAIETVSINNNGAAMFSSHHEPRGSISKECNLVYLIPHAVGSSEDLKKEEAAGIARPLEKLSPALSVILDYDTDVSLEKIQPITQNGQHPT
Sequence of Thyrotropin-releasing hormone receptor (Homo sapiens) (P34981 whole entry, looked up): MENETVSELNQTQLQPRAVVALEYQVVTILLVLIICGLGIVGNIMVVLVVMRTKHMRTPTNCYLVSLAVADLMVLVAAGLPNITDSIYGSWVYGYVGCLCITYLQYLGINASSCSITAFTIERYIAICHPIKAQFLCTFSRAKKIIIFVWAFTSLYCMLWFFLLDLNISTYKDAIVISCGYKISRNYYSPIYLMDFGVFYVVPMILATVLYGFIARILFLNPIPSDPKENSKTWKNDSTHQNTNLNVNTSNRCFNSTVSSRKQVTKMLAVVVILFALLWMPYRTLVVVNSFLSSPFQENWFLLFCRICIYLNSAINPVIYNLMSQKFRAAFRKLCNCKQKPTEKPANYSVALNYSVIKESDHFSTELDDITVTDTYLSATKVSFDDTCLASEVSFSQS
Sequence of Thyrotropin receptor (Homo sapiens) (P16473 whole entry, looked up): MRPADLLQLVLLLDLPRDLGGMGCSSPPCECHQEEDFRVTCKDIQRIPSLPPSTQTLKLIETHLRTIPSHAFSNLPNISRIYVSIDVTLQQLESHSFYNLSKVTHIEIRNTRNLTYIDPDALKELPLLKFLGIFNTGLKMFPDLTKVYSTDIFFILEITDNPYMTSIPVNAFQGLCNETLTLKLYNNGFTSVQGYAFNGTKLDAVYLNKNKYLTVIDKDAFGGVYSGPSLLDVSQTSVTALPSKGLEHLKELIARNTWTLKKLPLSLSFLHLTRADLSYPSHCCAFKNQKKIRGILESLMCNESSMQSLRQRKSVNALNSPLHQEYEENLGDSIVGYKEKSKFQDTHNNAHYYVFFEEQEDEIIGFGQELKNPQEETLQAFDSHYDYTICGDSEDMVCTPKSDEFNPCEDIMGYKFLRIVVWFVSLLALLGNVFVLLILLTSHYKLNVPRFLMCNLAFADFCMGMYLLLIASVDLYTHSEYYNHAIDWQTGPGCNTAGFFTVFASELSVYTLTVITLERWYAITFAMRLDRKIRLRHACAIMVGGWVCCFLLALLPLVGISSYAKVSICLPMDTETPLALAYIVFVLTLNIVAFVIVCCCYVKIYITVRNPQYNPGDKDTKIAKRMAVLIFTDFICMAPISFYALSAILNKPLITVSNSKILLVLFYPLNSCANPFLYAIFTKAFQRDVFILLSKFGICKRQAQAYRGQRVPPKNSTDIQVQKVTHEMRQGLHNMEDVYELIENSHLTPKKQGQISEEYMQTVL
Sequence of ATPase family AAA domain-containing protein 5 (Homo sapiens) (Q96QE3 whole entry, looked up, the tested form may be a part): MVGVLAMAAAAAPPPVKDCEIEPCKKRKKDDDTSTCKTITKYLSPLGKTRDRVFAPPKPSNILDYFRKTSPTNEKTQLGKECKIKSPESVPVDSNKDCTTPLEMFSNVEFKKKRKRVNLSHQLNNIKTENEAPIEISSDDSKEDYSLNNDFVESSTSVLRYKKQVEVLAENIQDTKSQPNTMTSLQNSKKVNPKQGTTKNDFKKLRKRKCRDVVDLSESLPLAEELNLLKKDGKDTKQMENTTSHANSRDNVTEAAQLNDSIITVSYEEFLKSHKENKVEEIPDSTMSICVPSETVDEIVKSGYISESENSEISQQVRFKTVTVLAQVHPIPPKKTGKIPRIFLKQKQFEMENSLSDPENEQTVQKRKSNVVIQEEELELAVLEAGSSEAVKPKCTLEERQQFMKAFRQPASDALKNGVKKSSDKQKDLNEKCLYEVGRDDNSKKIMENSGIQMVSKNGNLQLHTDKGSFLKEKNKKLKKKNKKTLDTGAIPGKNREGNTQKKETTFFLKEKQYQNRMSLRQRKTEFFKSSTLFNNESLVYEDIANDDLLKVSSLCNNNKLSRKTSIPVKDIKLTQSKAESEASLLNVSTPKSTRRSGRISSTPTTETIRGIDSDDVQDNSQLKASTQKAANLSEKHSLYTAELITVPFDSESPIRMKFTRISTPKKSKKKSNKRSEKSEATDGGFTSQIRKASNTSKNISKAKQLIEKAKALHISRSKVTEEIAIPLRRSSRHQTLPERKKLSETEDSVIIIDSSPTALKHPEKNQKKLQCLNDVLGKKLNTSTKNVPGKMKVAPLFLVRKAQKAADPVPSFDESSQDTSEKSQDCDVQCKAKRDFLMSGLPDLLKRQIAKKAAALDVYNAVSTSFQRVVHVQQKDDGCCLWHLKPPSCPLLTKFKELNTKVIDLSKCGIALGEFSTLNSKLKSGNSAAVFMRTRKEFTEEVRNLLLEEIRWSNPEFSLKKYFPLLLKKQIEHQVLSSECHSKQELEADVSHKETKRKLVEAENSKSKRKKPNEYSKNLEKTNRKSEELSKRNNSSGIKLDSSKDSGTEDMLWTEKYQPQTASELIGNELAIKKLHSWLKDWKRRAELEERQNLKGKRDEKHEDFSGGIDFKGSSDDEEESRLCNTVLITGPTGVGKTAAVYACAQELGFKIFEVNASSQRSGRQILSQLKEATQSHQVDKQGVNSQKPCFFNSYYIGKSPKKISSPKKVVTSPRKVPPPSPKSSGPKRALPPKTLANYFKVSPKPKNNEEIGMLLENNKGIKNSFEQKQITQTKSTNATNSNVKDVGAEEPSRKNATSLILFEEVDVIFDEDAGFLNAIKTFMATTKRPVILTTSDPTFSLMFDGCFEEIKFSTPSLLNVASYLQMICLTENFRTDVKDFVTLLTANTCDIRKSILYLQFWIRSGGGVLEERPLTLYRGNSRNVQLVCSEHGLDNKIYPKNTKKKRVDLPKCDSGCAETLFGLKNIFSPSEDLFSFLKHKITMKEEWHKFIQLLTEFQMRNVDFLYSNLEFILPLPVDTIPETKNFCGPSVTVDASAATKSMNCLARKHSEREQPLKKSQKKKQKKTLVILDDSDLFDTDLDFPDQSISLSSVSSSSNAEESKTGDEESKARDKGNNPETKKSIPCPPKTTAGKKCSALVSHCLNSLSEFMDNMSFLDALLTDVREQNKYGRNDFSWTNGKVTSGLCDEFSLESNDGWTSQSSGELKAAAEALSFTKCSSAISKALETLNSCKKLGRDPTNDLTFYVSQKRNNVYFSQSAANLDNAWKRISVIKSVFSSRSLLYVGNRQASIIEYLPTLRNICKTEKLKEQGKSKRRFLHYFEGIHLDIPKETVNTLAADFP
Sequence of M-phase phosphoprotein 8 (Homo sapiens) (Q99549 whole entry, looked up): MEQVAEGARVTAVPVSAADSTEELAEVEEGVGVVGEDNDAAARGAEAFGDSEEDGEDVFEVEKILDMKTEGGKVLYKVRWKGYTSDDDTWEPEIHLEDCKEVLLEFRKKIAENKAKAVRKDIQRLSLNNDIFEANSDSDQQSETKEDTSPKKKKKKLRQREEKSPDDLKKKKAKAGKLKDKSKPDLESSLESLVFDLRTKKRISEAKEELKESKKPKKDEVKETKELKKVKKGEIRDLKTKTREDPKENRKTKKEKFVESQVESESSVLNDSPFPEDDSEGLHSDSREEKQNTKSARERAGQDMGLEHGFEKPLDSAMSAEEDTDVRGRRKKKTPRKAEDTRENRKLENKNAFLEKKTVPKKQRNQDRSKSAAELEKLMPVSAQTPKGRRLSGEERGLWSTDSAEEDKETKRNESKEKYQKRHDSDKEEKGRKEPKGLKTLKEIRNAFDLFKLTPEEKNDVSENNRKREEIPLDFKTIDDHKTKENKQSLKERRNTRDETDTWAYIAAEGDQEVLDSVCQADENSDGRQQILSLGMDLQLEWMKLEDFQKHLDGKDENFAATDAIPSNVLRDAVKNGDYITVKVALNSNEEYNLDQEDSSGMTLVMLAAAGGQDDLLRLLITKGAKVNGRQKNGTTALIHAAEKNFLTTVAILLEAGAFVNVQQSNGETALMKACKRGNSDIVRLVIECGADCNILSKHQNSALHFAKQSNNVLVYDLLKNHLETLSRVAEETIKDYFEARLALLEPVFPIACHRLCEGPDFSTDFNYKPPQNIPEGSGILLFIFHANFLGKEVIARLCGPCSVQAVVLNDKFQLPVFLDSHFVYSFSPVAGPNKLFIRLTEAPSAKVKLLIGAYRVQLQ

NC(=O)c1cc(N2CC2)c([N+](=O)[O-])cc1[N+](=O)[O-]
inactive: Potency [1] | Potency [2] | Potency [3] | outcome [4] | outcome [5] | outcome [6] | Potency [7] | Potency [8] | Potency [9] | activation [10] 0.0625% | outcome [11] | Potency [12] | Potency [13] | Potency [14]

CCCn1c(C)c(C(=O)c2ccc3ccccc3c2)c2ccccc21
inactive: Potency [1] | Potency [2] | Potency [3] | outcome [4] | outcome [5] | outcome [6] | Potency [7] | Potency [15] | Potency [8] | activation [10] -5.69% | outcome [16] | outcome [11] | Potency [13] | Potency [14]

CC1(C(=O)O)C2CCC(O2)C1(C)C(=O)O (centres undefined)
inactive: Potency [1] | Potency [2] | outcome [4] | outcome [5] | outcome [6] | Potency [7] | Potency [8] | activation [10] 0.438% | outcome [11] | Potency [12] | Potency [13] | Potency [14]
active: Potency [3] 0.0084 µM | Potency [17] 3.66 µM | Potency [9] 7.3 µM

C=CCN1CCC23c4c5ccc(O)c4O[C@H]2C(=O)CC[C@@]3(O)C1C5 (some centres undefined)
inactive: Potency [1] | Potency [2] | Potency [3] | outcome [4] | outcome [5] | outcome [6] | Potency [7] | Potency [8] | Potency [18] | Potency [9] | Potency [19] | outcome [16] | outcome [11] | Potency [12] | Potency [13] | Potency [14]
2.4%: viability change [19]

O=C(O)c1cc[c]([Hg][Cl])cc1
active: Potency [2] 5.32 µM | Potency [3] 39.8 µM | Potency [20] 56.2 µM
inactive: Potency [1] | outcome [4] | outcome [5] | outcome [6] | Potency [7] | Potency [15] | Potency [8] | Potency [17] | activation [10] 1.5% | Potency [19] | outcome [11] | Potency [12] | Potency [13] | Potency [14]
-2.02%: viability change [19]

NC(Cc1cc(O)c(O)cc1O)C(=O)O (centres undefined)
-20.4%: viability change [19]
active: Potency [1] 0.67 µM | Potency [2] 501 nM and 474 nM | Potency [3] 0.316 µM | Potency [20] 4.47 µM | Potency [13] 1.69 µM | Potency [14] 338 nM
inactive: outcome [4] | outcome [5] | outcome [6] | Potency [7] | Potency [8] | Potency [9] | activation [10] 1.06% | Potency [19] | outcome [16] | outcome [11] | Potency [12]

Cc1c2ccncc2c(C)c2c1[nH]c1ccccc12
active: Potency [1] 10.6 µM | Potency [3] 50.1 µM | Potency [7] 10 µM | Potency [9] 16.4 µM
inactive: Potency [2] | outcome [4] | outcome [5] | outcome [6] | Potency [15] | Potency [8] | Potency [17] | activation [10] 28.2% | outcome [11] | Potency [13] | Potency [14]

Clc1cc(I)cc(Cl)c1NC1=NCCN1
9.07%: viability change [19]
inactive: Potency [1] | Potency [2] | Potency [3] | outcome [4] | outcome [5] | outcome [6] | Potency [7] | Potency [15] | Potency [8] | Potency [9] | activation [10] 1.69% | Potency [19] | outcome [16] | outcome [11] | Potency [12] | Potency [13] | Potency [14]
